Experimental findings from a collection of fitness landscapes (doi:10.1126/science.1257360) are described below.

B1: PhoQ; a variant is named by its letters at X, in order, P23837 (parent)
chain: MKKLLRLFFPLSLRVRFLLATAAVVLVLSLAYGMVALIGYSVSFDKTTFRLLRGESNLFYTLAKWENNKLHVELPENIDKQSPTMTLIYDENGQLLWAQRDVPWLMKMIQPDWLKSNGFHEIEADVNDTSLLLSGDHSIQQQLQEVREDDDDAEMTHSVAVNVYPATSRMPKLTIVVVDTIPVELKSSYMVWSWFIYVLSANLLLVIPLLWVAAWWSLRPIEALAKEVRELEEHNRELLNPATTRELTSLVRNLNRLLKSERERYDKYRTTLTDLTHSLKTPLXXLQXXLRSLRSEKMSVSDAEPVMLEQISRISQQIGYYLHRASMRGGTLLSRELHPVAPLLDNLTSALNKVYQRKGVNISLDISPEISFVGEQNDFVEVMGNVLDNACKYCLEFVEISARQTDEHLYIVVEDDGPGIPLSKREVIFDRGQRVDTLRPGQGVGLAVAREITEQYEGKIVAGESMLGGARMEVIFGRQHSAPKDE

In all, about 140,000 sequences were measured (“enrichment ratio after two sorts for PhoP signalling”: median about 0, highest 2% from about 11 on). Only a selection was taken, and the highest values are over-represented in it overall. Bounds are passed on as bounds.

Variants of B1 are the subject of this assay. The experiment in a line: enrichment ratio after two sorts for PhoP signalling (ratio (wild type AVST 3.29)); higher = more functional. Conditions: with PhoP (E. coli).
As to MPYA, the enrichment ratio is not above 0.25.
Next, ACCE: not above 0.25.
Next, ACCV: 8.87; ACNK: not above 0.25.
Then ACCM, with 14.9.
Regarding ACCG, the enrichment ratio is 25.4.
Then PCQA, with not above 0.25; and HATN, with not above 0.25; and NYIP, with not above 0.25.
Turning to NACF, the enrichment ratio was not above 0.25.
Next, KACL: not above 0.25; TAMD: 6.3; TAAI: 7.96.
Next, NACL: 4.16; TACI: 22.6; TACF: 18.8.
Then KACF, with not above 0.25; and TACL, with 11.4; and TACA, with 8.47.
With TACE, the enrichment ratio was not above 0.25.
Next, TACS: 14.1.
In the case of WKNR, the enrichment ratio is not above 0.25.
VKRR: the enrichment ratio was not above 0.25.
Then DLFL, with not above 0.25; and DTVY, with not above 0.25.
Turning to GNTN, the enrichment ratio is not above 0.25.
Then FYCC, with not above 0.25.
Then AHHD, with not above 0.25; and RGHL, with 0.34.
Then VRKH, with not above 0.25; and YACQ, with not above 0.25.
TAQP: the enrichment ratio is not above 0.25.
Next, TACR: 14.8; TACC: 13.6.
Then TAKR, with not above 0.25.
As for NACR, the enrichment ratio was not above 0.25.
Then TACQ, with 15; and KACC, with not above 0.25; and TADH, with 4.03.
Then WVLV, with not above 0.25; and EKCV, with not above 0.25.
Next, QQYK: not above 0.25.
RYKI: the enrichment ratio was not above 0.25.
Next, WKHA: not above 0.25.
For HFSC, the enrichment ratio is not above 0.25.
Next, VSFV: 0.649; WDSR: not above 0.25; PLCD: not above 0.25.
Next, AQCD: 42.7; AICD: 5.13.
As for TQCD, the enrichment ratio was 29.3.
Then WLCD, with not above 0.25; and KKCD, with not above 0.25.
Next, NQCD: not above 0.25.
Next, IQCD: not above 0.25; TKCD: 21.6.
As to AKCD, the enrichment ratio is 0.285.
Then SLCD, with 17.9; and ANCD, with 0.285; and FDEE, with not above 0.25.
Next, LLLK: not above 0.25; IWDM: not above 0.25; WDSH: not above 0.25.
Next, HNFP: not above 0.25; PDHT: not above 0.25; MHPL: not above 0.25.
KHNC: the enrichment ratio is not above 0.25.
Then AWVP, with not above 0.25; and NDNL, with not above 0.25.
Then SPCD, with not above 0.25.
Then KYCD, with not above 0.25; and SNCD, with 16.4.
Turning to FQCD, the enrichment ratio was not above 0.25.
Next, VCCD: not above 0.25; STCD: 6.22.
Next, SQCD: 11.4; KCCD: not above 0.25.
Consider SCCD, for which the enrichment ratio was determined as 16.2.
With GQTA, the enrichment ratio was not above 0.25.
Then QQPV, with not above 0.25; and TPAE, with not above 0.25; and VMCM, with not above 0.25.
Next, QQDM: not above 0.25; SEES: 6.49; LFRE: not above 0.25.
Next, EYQC: not above 0.25; MVCF: 5.97; FVCF: 12.
For the variant NVCF, the enrichment ratio was not above 0.25.
Then PVCF, with not above 0.25; and GNCF, with 6.9; and GVCF, with 25.
As to KKRY, the enrichment ratio was not above 0.25.
As for LMRK, the enrichment ratio is not above 0.25.
Next, KFQK: not above 0.25; KDWW: not above 0.25; TEYV: 4.31.
In the case of HRMR, the enrichment ratio is not above 0.25.
Then NEIG, with not above 0.25.
Then TEEV, with not above 0.25; and TEIG, with 18.6; and TEGR, with not above 0.25.
Next, TEMS: 11.4; TEMW: not above 0.25.
As to TEMD, the enrichment ratio came to 1.58.
MEIG: the enrichment ratio amounted to 8.35.
Next, TEMV: 20.2.
Next, TEMR: 12.2; VAVY: not above 0.25; IKRV: not above 0.25.
Consider WDMR, for which the enrichment ratio was not above 0.25.
Regarding RSTE, the enrichment ratio is not above 0.25.
As to RVPP, the enrichment ratio was not above 0.25.
In the case of KQPC, the enrichment ratio is not above 0.25.
Then EFMI, with not above 0.25; and QNHE, with not above 0.25; and HRLN, with not above 0.25.
Then REIC, with not above 0.25.
Then VPQL, with not above 0.25; and TEVG, with 10.9.
KRMK: the enrichment ratio is not above 0.25.
Then KSWV, with not above 0.25; and TEHV, with 10.3.
On to TEGG, for which the enrichment ratio came out at 5.71.
Then TEWV, with 18.4; and HPWV, with not above 0.25; and TEMG, with 19.1.
Then NRMK, with not above 0.25; and TEGV, with 12.6; and TGGV, with 4.98.
Next, TEMK: 32.5.
As for GQIN, the enrichment ratio is not above 0.25.
On to NEIF, for which the enrichment ratio was not above 0.25.
Then PWWM, with not above 0.25; and LMKL, with not above 0.25; and AMSP, with not above 0.25.
Then TEMI, with 51.6.
Turning to MEAG, the enrichment ratio is not above 0.25.
Turning to NEAG, the enrichment ratio stood at 2.93.
As for TEMT, the enrichment ratio is 7.24.
Then KRMA, with not above 0.25; and LRMY, with not above 0.25; and TEMY, with 12.3.
Then SRMA, with not above 0.25; and TEMF, with 5.53.
TRMY: the enrichment ratio came to 0.856.
Then TEMA, with 38.6; and TEAG, with 19.7; and KIPV, with not above 0.25.
For the variant QTVW, the enrichment ratio is not above 0.25.
Consider FSFP, for which the enrichment ratio is not above 0.25.
Next, AQGD: not above 0.25; EQCQ: not above 0.25; AKFM: 0.887.
Then AQCQ, with 31.6.
Next, AQGR: not above 0.25.
For AQCS, the enrichment ratio is 11.1.
Then AQGM, with 13.3.
Next, AIFM: not above 0.25; AQQP: not above 0.25; AQCA: 32.5.
Then AQFM, with 12.2; and AQCI, with 8.62; and NSDI, with not above 0.25.
Regarding SHDW, the enrichment ratio is not above 0.25.
Turning to PPSE, the enrichment ratio was not above 0.25.
Take GEHW: the enrichment ratio is not above 0.25.
Then SDNF, with not above 0.25; and WLKM, with not above 0.25; and FCKF, with not above 0.25.
As for MLLR, the enrichment ratio is not above 0.25.
On to FQAN, for which the enrichment ratio was not above 0.25.
Take ILQV: the enrichment ratio was not above 0.25.
Next, ELVF: not above 0.25; YMHL: not above 0.25; ENAI: not above 0.25.
AQCK: the enrichment ratio came out at 29.5.
Next, AQWM: not above 0.25; AQRM: not above 0.25; EQPV: not above 0.25.
Next, NEVC: not above 0.25.
On to APLL, for which the enrichment ratio is not above 0.25.
Then SNLL, with 18.5.
Then NGLL, with 3.87; and TGLL, with 12.6; and ANLL, with 13.4.
Then SPLL, with not above 0.25.
As for GEEL, the enrichment ratio was not above 0.25.
For the variant ALLL, the enrichment ratio amounted to 8.77.
Next, GELL: 12.9; GEGL: not above 0.25; SRLL: 10.3.
Next, CFLL: not above 0.25; FYWW: not above 0.25.
Then TYKE, with not above 0.25.
